PABP1 MLLE inh = blocks PAM2 peptide binding to the PABP1 MLLE domain; P11940; GST-MLLE / FITC-PAM2 fluorescence polarization; inhibition, % at 20 µM; 360,000 tested, 0.36% active; AID 588489; in the data active means inhibition above about 35%, passing the limit was not always enough;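 further: plate controls were DMSO wells with GST-MLLE for no effect and wells lacking GST-MLLE protein for full effect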
PABP polyA inh = blocks human PABP binding to poly(A) RNA | P11940 | fluorescence polarization | calls only at 35 µM | 290,000 tested, 1% active;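 further: calls also rest on retests at 20 µM and on dose response follow-up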
eIF4H inh = inhibitors of RNA binding by human eIF4H | 290,000 tested, 0.94% active | eIF4H fluorescence polarization binding assay | inhibition, % at 35 µM | Q15056;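 further: calls also rest on retests at 20 µM and on dose response follow-up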
eIF4E-4G inh = inhibitors of eIF4E and eIF4G interaction in translation initiation. 220,000 tested, 0.37% active. P63073+Q04637. inhibition, % at 21.7 µM. AID 782. TR-FRET eIF4E-eIF4GI(517-606) binding, 2 h;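 active means inhibition above about 30%, limit read from the data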;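 further: 0% = full FRET control wells and 100% = background wells lacking eIF4GI fragment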
The depositor's hits bear a star; i = inactive; ? = inconclusive; . = no result given; + = active, no number; [ ] = another dose, or the depositor's remark. Rows were chosen to be rich in hits. Some 1.5% of all compounds tested hit in one or more screens of this group. Unless noted, how the calls were made is not given here.

SMILES	PABP1 MLLE inh	PABP polyA inh	eIF4H inh	eIF4E-4G inh
O=C(O)c1ccc2[nH]c3c(c2c1)CSCC3	33	i	56*	5
CC1=CC2=NC(=O)/C(=C\c3cc(C)n(-c4cccc(Cl)c4)c3C)C(=N)N2O1	-4	i	13	0
CC(C)C1=C2CCCCC2NC(=O)N1 (configuration not stated)	62*	i	0	-9
Nn1c(SCc2ccc(F)cc2)nnc1-c1ccccn1	1	i	4	-2
CC(=O)OCC(=O)Nc1ccc(SC(F)F)cc1	30	i	0	-1
O=C(NCc1ccncc1)c1cccc(S(=O)(=O)NCc2ccccc2)c1	5	+	13	.
C/C(=N\NC(N)=O)c1ccccc1Cl	1	+	106*	1
O=[N+]([O-])c1ccccc1SN(Cc1ccccc1)c1ccccn1	8	+	58*	-1
CCOC(=O)c1c(NC(=S)Nc2cc([N+](=O)[O-])ccc2OC)sc2c1CCCCC2	.	i	-2	-2
O=C(OCC1CC(c2ccccn2)=NO1)c1ccc(Br)cc1 (configuration not stated)	12	i	-7	42*
CCCc1nc2ccc(Br)cn2c1Cc1ccccc1OC	2	.	.	.
Cc1ccc(S(=O)(=O)N2CCCCC2)cc1NC(=O)c1ccc2c(c1)OCO2	13	i	4	-1
COc1ccc(C(N)CCc2ccc(C)o2)cc1 (configuration not stated)	-34	+	87	-3
O=C(Nc1nnc(C23CC4CC(CC(C4)C2)C3)s1)c1ccc(N2C(=O)CCC2=O)cc1	1	i	44	62*[fluorescence artefact?]
Cc1c(C(=O)C(=O)NCCc2ccc(S(N)(=O)=O)cc2)c2ccccc2n1C	-6	+	93*	20
COc1cc(C2CC(=O)Oc3c2c(=O)n(C)c2ccccc32)ccc1O (configuration not stated)	3	i	64*	3
CCCCc1cc(=O)oc2c(CN3CCCC3)c(O)ccc12	4	i	22	.
C=C(C)Cn1c2ccc(NC(=O)NCCc3cccs3)cc2c(=O)n1C	14	.	.	.
CSc1ccc(/C=C/c2cc(=O)c3ccccc3[nH]2)cc1	7	i	131*	2
O=C(c1[nH]c(C(F)(F)F)nc1-c1ccccc1)N1CCN(c2c(Cl)cncc2Cl)CC1	-11	.	.	.
Cc1ccc(-c2csc3ncnc(OCC(=O)NC(=O)NCc4ccco4)c23)cc1	2	i	21*	-8
Clc1ccc2nc(C3CCCCC3)c(Cc3ccsc3)n2c1	24	.	.	.
CNC(=O)C[C@H]1C(=O)N(CCc2ccccc2)C[C@@H]1C	5	.	.	.
COC(=O)N(C)C[C@@H]1OCc2cnnn2CCCC(=O)N([C@H](C)CO)C[C@@H]1C	1	.	.	.
O=C(C1COc2ccccc2O1)N1CCc2ccccc21 (configuration not stated)	-6	i	79*	9
SMILES	PABP1 MLLE inh	PABP polyA inh	eIF4H inh	eIF4E-4G inh
O=C(NC(c1ccc(Cl)cc1)c1cc(Cl)c2cccnc2c1O)c1cccnc1 (configuration not stated)	-2	+	?	4
O=C(c1ccccc1)c1ccccc1N1C(=O)C=CC1=O	39*	i	-11	-2
CC(=O)Nc1sc(/C(C#N)=C\c2cccc(Cl)c2)nc1-c1ccc(C)cc1	i	+	127*	1
CCOC(=O)Cc1csc(NC(=S)NC(=O)c2ccccc2)n1	28	i	7	1
Cc1ccc(S(=O)(=O)NCc2ccc(C(=O)N3CCCC3)cc2)cc1	-1	+	6.8*	2
CCCc1c(C(=O)N/N=C/c2ccoc2)nnn1-c1nonc1N	1	.	.	.
Cc1nc(CCNC(=O)CC2C(=O)NCCN2Cc2ccccc2)sc1C (configuration not stated)	38*	i	7	.
COc1cc(/C=N/NC(=O)c2cc(-c3ccco3)nc3ccccc23)cc(OC)c1O	-11	?	?	14
C=CCN1C=C2C(=O)C(C)(OC(=O)c3cccs3)C(=O)C=C2C=C1CCCC(=O)OC (configuration not stated)	16	i	44	0
O=C(O)CSc1ccccn1	10	i	-3	33*
O=C(O)CSC1CC(=O)N(c2ccc(Cl)c(Cl)c2)C1=O (configuration not stated)	41*	i	-8	5
CCN(CC)c1ccc2cc(C(=O)Nc3ccccn3)c(=O)oc2c1	16	+	122*	-4
COc1ccc(-c2cc(C(=O)N3CCN(c4ccccc4)CC3)c3ccccc3n2)cc1	11	+	57*	2
